Sampled rows, rich in hits. Any-hit rate of the full collection: about 3.5%.
Pf apPOL inh: Pf-apPOL DNA polymerase inhibition. Recombinant Pf-apPOL, molecular beacon fluorescence, 1.5 h. inhibition, % at 10 µM. hit rate 0.25% among 210,000. AID 1794808
mHTT-CaM PPI inh: disrupts binding of mutant huntingtin to calmodulin. AlphaScreen His-mHTT/GST-CaM binding, luminescence. inhibition, % at 15 µM. hit rate 3.6% among 190,000. AID 1671202;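 further: 0% = both proteins with DMSO and 100% = one protein alone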
Numbers without * were called inactive; . = no result shown; ! = repeats disagree. No stated cut-off is given here; in the data, active means inhibition above about 50%; inactive means the rest.

SMILES	Pf apPOL inh	mHTT-CaM PPI inh
C=C(C)COc1ccc2c(c1)OC(=Cc1ccc(OC)cc1OC)C2=O	-5	-50
COc1ccccc1NC(=O)N1CCC(CNS(=O)(=O)Cc2cccc(F)c2)CC1	-8	-10
CN1CC(C(=O)N(C)Cc2ccccc2)C2(CCOCC2)C1 (stereo not drawn)	2	-2
O=C(NC(Nc1ccc(I)cc1)C(Cl)(Cl)Cl)c1cccs1 (stereo not drawn)	-3	84*
C[C@@H](c1ccccc1)N1C[C@H](COCc2ccccc2)Oc2cc(N3CC[C@H](N(C)C)C3)ccc2S1(=O)=O	-6	100*
O=C(c1ccc2c(c1)CC(=O)N2Cc1ccccc1)N1CCN(c2ccccn2)CC1	-1	54*
COc1ccc(NC(=O)N2CCC3(CC2)Nc2ccccc2-n2cccc23)c(OC)c1	6	64*
COCCNC(=O)C1CCN(c2nnc(-c3ccc(OC)cc3)o2)CC1	-3	-3
COc1ccc(C2CC(c3ccccc3O)=NC3(CCN(C(C)C)CC3)N2)cc1OC (stereo not drawn)	-7	38
CCOC(=O)N1CCC2(CC1)N=C(c1cc(Cl)ccc1O)CC(c1ccccc1O)N2 (stereo not drawn)	-2	100*
CCCCC(=O)N1CCN(c2nc(C(C)C)c3c(c2C#N)CC(C)(C)OC3)CC1	-5	-2
O=C(NCc1ccncc1)c1ccc(-c2ccc(F)cc2)s1	-4	12
COc1cc(CCCO)cc(-c2cc(CCCO)cc(OC)c2O)c1O	-2	3
O=[N+]([O-])c1ccc(S(=O)(=O)N2CCN(c3ccccn3)CC2)cc1	-1	0
C=Cc1ccc(Cn2cccc(S(=O)(=O)N3CCCC3)c2=O)cc1	0	-4
Cc1csc(=Nc2ccccc2)n1CC(O)c1ccc([N+](=O)[O-])cc1 (stereo not drawn)	3	83*
CCOc1ccccc1CN1CCc2nc(Nc3cc(OC)ccc3OC)ncc2C1	-4	63*
CC(=O)N1CCc2[nH]c3ccc(C(=O)NCc4ccc(N5CCN(C)CC5)cc4)cc3c2C1	-2	21
CC(=O)NC(=Nc1nc(C)cc(C)n1)Nc1ccc(C)cc1C	-2	0
O=C(CN1C(=O)C(c2ccccc2)=NC12CCCCC2)Nc1ccc(F)c(F)c1	-12	100*
O=C(NCc1ccccc1F)c1ccc(NC(=O)C2CC2)cc1N1CCOCC1	2	-8
Cc1ccccc1C(=O)N1CCC2(C1)NCc1ccccc1NC2=NC(C)(C)C (stereo not drawn)	-4	28
Cn1c2c(c(=O)n(C)c1=O)C(c1ccc([N+](=O)[O-])cc1)C1=C(N2)c2ccccc2C1=O (stereo not drawn)	-4	-4
Cc1ccc(C2C3=C(CCCC3=O)N=C3c4ccccc4C(=O)C32)cc1 (stereo not drawn)	4	59*
O=C(Nc1ccc(N2CCOCC2)c(Cl)c1)c1ncn[nH]1	2	82*
SMILES	Pf apPOL inh	mHTT-CaM PPI inh
CC1CCN(C(=O)C2c3ccccc3CCN2CC(=O)Nc2cccc(Cl)c2)CC1 (stereo not drawn)	0	59*
CCOc1cc(C(c2c(C)[nH][nH]c2=O)c2c(C)[nH][nH]c2=O)ccc1O	2	7
COc1cc(C=C(C#N)c2nc(-c3ccc(CC(C)C)cc3)cs2)cc(OC)c1OC(C)=O	-6	-7
O=C(Nc1cccc(Cl)c1)c1nn2c(c1Cl)NC(c1cccs1)CC2C(F)(F)F (stereo not drawn)	-4	17
Cc1cc(Cl)nc(Cl)c1C(=O)NC(=O)Nc1ccccc1C(F)(F)F	-2	-9
Oc1c(Cl)cc(Cl)cc1C=Nc1cccc2cccnc12	6	55*
CCN1CCN(c2ncc3c(n2)CCN(Cc2ccccc2)C3)CC1	-5	55*
COc1ccc2oc(=O)c(-c3nnc(-c4cccc(Cl)c4)o3)cc2c1	0	0
O=C(Nc1c2c(nn1-c1cccc(Cl)c1)CSC2)c1ccc2c(c1)OCO2	-7	27
COc1cccc(CNc2ccc(F)c(Cl)c2)c1OC	5	26
Oc1c(Cl)cc(Br)cc1C=Nc1ccc2ncccc2c1	0	82*
CNC(=O)c1c(NC(C)=O)sc2c1CCCCC2	-40	-2
Cc1cc2n(n1)CCC(=O)N2CCCC(=O)NCc1ccccc1F	-6	0
COc1cc(OC)c2c(-c3ccccc3)cc(=O)oc2c1C(CCN1CCOCC1)c1ccc2c(c1)OCO2 (stereo not drawn)	-5	84*
O=C(c1ccccc1)c1c(-c2ccccc2)csc1Nc1ccccc1	6	.
O=C(/C=C/c1ccccc1)NC(NCc1ccco1)C(Cl)(Cl)Cl (stereo not drawn)	2	4
Oc1ccc(N2Cc3ccccc3C2)cc1	-8	100*
Cc1ccc(S(=O)(=O)ON2C(=O)c3ccccc3C2=O)cc1	6	-340
O=C(c1ccco1)N1CCCCC1c1nncn1CC1CC1 (stereo not drawn)	2	2
COc1cc(OC)cc(C(=O)Nc2sc3c(c2C#N)CCCCC3)c1	2	-4
CC[C@@H]1C(c2cccc(C)c2)=NN(c2ccc(Br)cc2)[C@H]1C(=O)N1CCOC1=O	2	66*
COCCCNC(=O)c1cnn2c(C)c(Cc3cc(C)ccc3C)c(C)nc12	-11	42
COCCCn1c(=N)c(C(N)=O)cc2c(=O)n3cccc(C)c3nc21	4	4
Brc1ccc2c(c1)[C@@H]1C=CC[C@@H]1[C@H](c1ccncc1)N2	.	-4
Cc1ccc(N(CC(=O)NCc2ccccn2)S(=O)(=O)c2ccc(C)cc2)cc1	-4	16
SMILES	Pf apPOL inh	mHTT-CaM PPI inh
O=C(Nc1ccc2nc(-c3ccco3)c(-c3ccco3)nc2c1)N1CCSCC1	2	84*
O=[N+]([O-])c1ccc(N2CCOCC2)cc1SCc1ccco1	-6	24
CCC1(CC)OC(c2cccc([N+](=O)[O-])c2)Nc2ccccc21 (stereo not drawn)	5	28
CCC(C)c1ccc(NC(=O)COc2ccccc2OC)cc1 (stereo not drawn)	-3	-57
COc1ccccc1-c1nc(C2CCN(C(=O)c3ccc(F)c(Cl)c3)CC2)no1	-2	92*
COc1cccc(CN2CCc3c(cc(C(=O)Nc4cccc(C)c4C)n3C)C2)c1	1	43
CCc1ccccc1NC(=O)C1CC(=O)N(c2ccc3c(c2)CCN3C(=O)C2CC2)C1 (stereo not drawn)	-2	8
CN1CCN(c2cc(OCCNC(=O)COc3ccc4c(c3)OCO4)ncn2)CC1	-10	-10
Cn1nc(COCc2ccccc2)c2c1CCN(S(=O)(=O)Cc1ccccc1)C2	-6	22
COc1cc(CN2CCN(c3ccc(C(C)=O)cc3)CC2)cc(I)c1O	-2	55*
O=C(CSc1n[nH]c(-c2ccncc2)n1)c1ccc(O)c(O)c1	-1	84*!
O=C1/C(=C/c2ccco2)CC2CC1C/C(=C\c1ccco1)C2=O	2	47
COc1ccc(C2CC(=O)C3=C(C2)Nc2ccccc2NC3c2ccc(C(F)(F)F)cc2)cc1 (stereo not drawn)	2	53*
CCCN1CCN(C(=O)c2c(C)sc3c(=O)n(C4CCCCC4)cnc23)CC1	-1	1
CN(C)CCNC(=O)c1cn2cc(-c3ccc(F)c(Cl)c3)ccc2n1	11	93*
N#Cc1ccc(CSc2nc(CC(=O)N3CCCc4ccccc43)cc(=O)[nH]2)cc1	26	-1
Oc1ccc(C2=Nn3c(nnc3-c3cccc(F)c3)SC2)cc1O	-1	39
O=C(Cc1ccc(Cl)cc1)N1CCc2c(nc[nH]c2=O)C1	-6	-13
CC(C)NC(=O)C(=O)Nc1ccccc1	12	1
COc1cccc(C2=CC(c3ccc(OC)cc3OC)n3ncnc3N2)c1 (stereo not drawn)	-9	22
